The source of these data is the OligoGym collection.
Further: reference of the scale not given here.

The target in the first assay is NEUROD6. The experiment in a line: pooled miR-30 sensor sort-seq; sequence = guide strand. The settings on record: shRNA.
The sequence TTTTCATCTTCCTCTTCCCTGT gave a sensor-assay potency score (higher = more potent) of -0.025.
TGTCTCCTGAACTTGACCCTTT: the sensor-assay potency score (higher = more potent) is -0.00785.
TTAAGTTGTCCAGAGCGTCGTT showed a sensor-assay potency score (higher = more potent) of -0.144.
TCAGAAACTAGTAAACACCTTA returned a sensor-assay potency score (higher = more potent) of 0.248.
The sequence TTTGTTGTCTTTTTTTTCCTAA returned a sensor-assay potency score (higher = more potent) of -0.154.
The same measure, in the same setting: the result for TTTGTCTTAATTAGACAGGGGA reads -0.0326.

A further assay deals with NF1. The assay is described as above. The settings on record: shRNA.
Take TAGAAGGAATATCACATCCTAC: the sensor-assay potency score (higher = more potent) is -0.685.
Regarding TAACTGATGAAGAACCAGCAGA, the sensor-assay potency score (higher = more potent) was -0.956.
TTTGTAGATAGGTAGCACCATA registered a sensor-assay potency score (higher = more potent) of -1.19.
On the same count and under the same terms, the result for TACTAAGAAAGTAACAACGTGG reads 0.245.
On the same count and under the same terms, with TAAAATAGCAATATCATCCCAC the figure was 0.315; with TTGTAGGACAATCAGATGCTAT, -0.838; with TATTACTGTAGCTTCTATCAGA, -0.358.
Still for that read-out and setting: the result for TAGCAGTAACTCTTTGTCGTTT reads -0.737; that for TATTCTACCATCTTATTCCTAA, -0.177; that for TTTGCTTTGAAAACGGTCCTGC, 0.844.

The target of the next assay is NFE2L1. The assay is described as above. The following applies: shRNA.
For the sequence TCGTCCGTTCTCATCTCGCAGC, the sensor-assay potency score (higher = more potent) was -1.23.
In turn, TTACTCAACACAAGCATTCTAG yielded a sensor-assay potency score (higher = more potent) of 0.0111.
Still for that read-out and setting: with TAATTGTCCAGGTCTATGCTCT the figure was -0.487.
Same read-out and setting: the result for TTAGCAGCTTTGAATATTGGGC reads -0.506; that for TTGAATATTGGGCATCTCCTTT, -0.276.
With TTGTCCAGGTCTATGCTCTTGG, the sensor-assay potency score (higher = more potent) was -0.582.
With TTGATGATTTTGTCATTGGTGA, the sensor-assay potency score (higher = more potent) is -0.465.
As for TTATGCTGGAAATGTCTGCTGG, the sensor-assay potency score (higher = more potent) is -0.294.
Same read-out and setting: with TTCCTGTACACTGACCCGCAGT the figure was -0.906.
Still for that read-out and setting: with TAAGTATCCACGTCCACCCGTA the figure was 0.169; with TAAGTCTCCACTGACTGGGGGG, -0.685.
TTTCGCTTTCTCGCACCCCGTT displayed a sensor-assay potency score (higher = more potent) of -0.883.

The target in a further assay is NFYC. Described as above. The settings on record: shRNA.
TGTGTTAGTGATGATCTGCTGC registered a sensor-assay potency score (higher = more potent) of 0.227.
The same measure, in the same setting: with TTATCTTCTGTGTGAATCCAGG the figure was -0.977.
On the same count and under the same terms, with TTGAGTGCCTGATACAGGCTGG the figure was -0.146; with TCTTGGAACAATATCGATGAGA, -0.931; with AAATATTGCATCTTTCTGCTGG, 0.522.
TATTGCATCTTTCTGCTGGAGA registered a sensor-assay potency score (higher = more potent) of -0.521.
In the case of ATCTCTTGGAACAATATCGATG, the sensor-assay potency score (higher = more potent) is -1.33.
Same read-out and setting: the result for TAGAGCTGCTGTCCATCTGTGA reads -0.297.
Turning to TAAGCGGATATACTGCAGCTGG, the sensor-assay potency score (higher = more potent) was -0.727.
Same read-out and setting: with TTGCTGGATCTGGTAGAGCTGC the figure was -1.31.
Sequence TAGCATTGGACACACACTCAAC returned a sensor-assay potency score (higher = more potent) of -0.948.
Consider TAATCTTCTTAATACGAGCCAG, for which the sensor-assay potency score (higher = more potent) was -0.951.
